From PubChem BioAssay
In the library only some 3% were active in any assay of this set; here they are far more common.
12-LOX inh: ALOX12 (human) lipoxygenase inhibition; purified 12hLO, xylenol orange hydroperoxide absorbance; Potency, µM (top dose mostly 108 µM), without a hit: at the highest dose activity change, negative = inhibition, most hits filed as inhibitors; 580,000 tested, 1.1% active
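Purified human 12hLO at 150 nM in 25 mM Hepes, 0.01% Triton X-100, pH 7.0, preincubated 15 min at room temperature with compound. Reaction started with 40 uM arachidonic acid, 30 min at room temperature. Hydroperoxide measured by Fe-xylenol orange, 573/405 nm absorbance ratio.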
PLK1 PBD block: blocks phosphopeptide binding to human PLK1 polo-box domain; Plk1 PBD binding of FITC phosphopeptide, fluorescence polarization; Potency, µM, inactives show max response, negative = inhibition, most hits filed as inhibitors; 360,000 tested, 2.8% active; P53350; note: series mostly up to about 57 µM; nearly all actives have a fitted effect of over 65% in size
KAT2A inh: blocks human GCN5L2 histone acetyltransferase. GCN5L2 HAT assay, ThioGlo1 CoA-SH fluorescence. AID 504327. 390,000 tested, 0.21% active. Q92830. Potency, µM (titrated, usually from 58.9 µM), without a hit: top-dose activity change, negative = inhibition, actives largely listed as inhibitors
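Free CoA generated was detected with ThioGlo1 (50uM) fluorescence at Ex340nm/Em540nm, read immediately and after 20 min at room temperature. Enzyme, 20 nM in HEPES pH 7.5 buffer, saw compounds 15 min before adding 75uM H3(1-25) peptide and 70uM acetyl-CoA.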
VDR inh: inhibitors of human vitamin D receptor | P11473 | VDR-SRC2-3 peptide fluorescence polarization, 2 h | Potency, µM, inactives show max response, negative = inhibition, most hits filed as inhibitors | 400,000 tested, 0.93% active | AID 504847
Target sequence (P11473 whole entry, looked up): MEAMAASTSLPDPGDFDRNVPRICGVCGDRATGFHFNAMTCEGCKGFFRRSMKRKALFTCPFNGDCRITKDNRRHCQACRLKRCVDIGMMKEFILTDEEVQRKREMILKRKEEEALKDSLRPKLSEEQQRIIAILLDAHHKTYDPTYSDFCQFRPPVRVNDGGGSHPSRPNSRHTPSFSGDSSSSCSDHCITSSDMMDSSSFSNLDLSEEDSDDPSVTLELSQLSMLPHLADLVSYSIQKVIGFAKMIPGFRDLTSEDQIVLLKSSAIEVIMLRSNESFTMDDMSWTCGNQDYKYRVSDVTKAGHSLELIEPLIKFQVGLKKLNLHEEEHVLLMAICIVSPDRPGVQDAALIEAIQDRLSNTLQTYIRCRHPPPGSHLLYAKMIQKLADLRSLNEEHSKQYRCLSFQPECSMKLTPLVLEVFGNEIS
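Reagent solutions, kept cold and dark, are dispensed first; compounds are then pinned in at 23 nl, plates briefly spun, and incubated 2 h at ambient temperature. Inhibition of VDR–SRC2-3 peptide binding is read by fluorescence polarization.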
* = called active by the depositor; ? = inconclusive; / = no result given; [ ] = remark or other dose. Calls come from the whole dose curve; as a rule, active = well fitted curve in the direction sought with a large enough effect; inconclusive = small, poorly fitted or top-dose-only effect, or another doubt; inactive = no such curve, though single readings can be large; an effect the other way counts as inactive or inconclusive. % is set by controls: 0 for no effect and ±100 for the full control effect; potency is the fitted concentration of half-maximal effect.

SMILES	12-LOX inh	PLK1 PBD block	KAT2A inh	VDR inh
CC(=O)Nc1cccc(Nc2cc(C)nn2C)c1	18%	-10%	/	/
COc1ccccc1CNc1nc(C)c(C(C)=O)s1	?	15µM*	0%	-5%
Cc1cc(NS(=O)(=O)c2ccc(NC(=S)NCc3ccccc3)cc2)no1	45µM*	-13%	10%	-12%
O=C(Nc1ccc2oc(-c3cccnc3)nc2c1)c1cc([N+](=O)[O-])ccc1Cl	-35%	/	/	/
CCOn1c(=O)c(-c2ccc(Cl)cc2)[n+]([O-])c2ccccc21	-10%	21µM*	-1%	?
O=C(O)c1cccc(-n2cccc2/C=C2\NC(=O)N(Cc3ccc(F)cc3)C2=O)c1	40µM*	?	-10%	-20%
Cc1noc(C)c1COC(=O)CCc1nc2ccccc2s1	0%	?	-5%	-16%
Oc1ccc2ccccc2c1CN1CCOCC1	7.1µM*	27µM*	-10%	?
Nc1cccc(-n2nnnc2CN2CCOCC2)c1	-14%	11µM*	8%	45µM*
O=c1c2ccccc2sn1-c1nccs1	1.6µM*	2.4µM*	3.2µM*	4µM*
O=C(NCC(=O)N1CCN(S(=O)(=O)c2ccccc2F)CC1)c1ccc2c(c1)OCO2	0%	4%	3%	-3%
Cc1ccc(NC(=S)NCC(C)N2CCCCC2C)cc1Cl (stereo unspecified)	-38%	/	/	/
Oc1c(Br)cc(Br)cc1/C=N/c1nccs1	-16%	30µM*	-4%	?
COC(=O)c1sc(C(=O)OC)c(C(=O)OC)c1C(=O)OC	-9%	-1%	0%	-3%
Clc1ccc(N=c2ssnc2Cl)nc1	?	0.95µM*	-1%	5.6µM*
COC(=O)/C=C/c1cc(OC)c(OC)c(S(=O)(=O)Oc2ccc3c(c2)CCC3)c1	-24%	/	/	/
N#Cc1ccc(CCC(=O)OCc2ccc(C#N)cc2)cc1	-4%	/	/	/
CCOc1ccc(C(c2c(O)nc(SC)n(C)c2=O)c2c(O)nc(SC)n(C)c2=O)cc1	-15%	12µM*	-13%	40µM*
CCOC(=O)N1CCC(NC(=O)Cn2ncc3ccccc32)CC1	-9%	-5%	1%[0.501 µM]	0%
CCOC(=O)C1=C(c2ccccc2)NC(=S)NC1c1cc([N+](=O)[O-])ccc1OC (stereo unspecified)	40µM*	-12%	2%	-18%
Cc1nc2nc3ccn(CCCN(C)C)c(=O)c3c(-c3ccccc3)n2n1	47%	/	/	/
O=C(O)COc1ccc(/C=N/n2c(COc3ccccc3)nc3ccccc3c2=O)cc1	-1%	-9%	-1%	-7%
Cc1ccc(-c2nccc(N3CCC(O)C3)n2)c(C)c1 (stereo unspecified)	35µM*	/	/	/
COc1cccc(-n2nnnc2S(C)(=O)=O)c1	/	7.5µM*	0%	45µM*
Cc1cc(C)c2nc(-c3ccccn3)cc(C(=O)Nc3ccc(S(=O)(=O)Nc4cc(C)on4)cc3)c2c1	-3%	21µM*	?	?
SMILES	12-LOX inh	PLK1 PBD block	KAT2A inh	VDR inh
CCCc1cc(=O)[nH]c(SCC(=O)Nc2sc3c(c2C#N)CCC(C)C3)n1 (stereo unspecified)	40µM*	?	-25%	1%
O=C(c1ccccc1)N1CCN(c2ccc([N+](=O)[O-])c(NCc3cccnc3)c2)CC1	-11%	-5%	39%	-5%
CCn1c2c(c(C)cc1=O)C(=O)CC(C)(C)C2	7%	3%	0%	-14%
CCOC(=O)c1c(N)sn(-c2ccccc2C)c1=S	?	5.3µM*	-26%	35µM*
O=C(NCC#CCOCc1ccccc1)c1ccccc1	-15%	27µM*	1%	-11%
O=C(NCc1ccccc1Cl)C1CCN(S(=O)(=O)c2ccc(N3CCCC3=O)cc2)CC1	10%	12µM*	-11%	?
Cc1cc(C)c2oc(=O)cc(CN3CCC(C(N)=O)CC3)c2c1	29%	/	/	/
COc1ccc(-c2nc(CSCC(=O)NCCCN3CCCC3=O)c(C)o2)cc1OC	-14%	21µM*	-3%	-26%
C=CC#CC1(O)CC(C)[N+](C)(C)CC1C (stereo unspecified)	35µM*	21µM*	-20%	-24%
Cn1c(=O)c(C(=O)CCl)c(N)n(Cc2ccccc2)c1=O	?	-25%	-2%	-10%
Cc1ccccc1OCCOC(=O)CCC(=O)c1ccc(F)cc1	-5%	/	/	/
Cc1ccc(-c2cc(C(=O)N3CCN(c4ccccc4O)CC3)c3ccccc3n2)o1	?	-4%	-16%	-3%
CCN(CC(=O)NC(C)(C)C)Cc1cccc2cccnc12	7%	/	/	/
COc1cc(CO)ccc1OCc1nnnn1-c1ccc(C)cc1	-1%	17µM*	-2%	?
Cc1ccccc1NC(=O)CN1C(=O)CSc2ccc(S(=O)(=O)N3CCCCC3)cc21	2%	21µM*	-5%	-14%
CC1CCN(c2ccc(NC(=O)C(Cc3ccccc3)NC(=O)c3cccs3)cc2)CC1 (stereo unspecified)	-10%	/	/	/
COc1ccc(NC(=O)Cn2cc(S(=O)(=O)Cc3ccc(F)cc3)c3ccccc32)cc1OC	50µM*	/	-16%	12%
COc1ccc(OC2CN(Cc3ccccc3)C2)cc1	11%[12.5 µM]	/	/	/
CCCCCCn1nc(C(=O)Nc2nc(-c3ccc(NC(C)=O)cc3)cs2)c2ccccc2c1=O	-10%	/	/	/
CN(C)C(=O)CN(C)c1nc(-c2ccsc2)nc2ccccc12	-11%	/	/	/
CC(C)Sc1nc(N)c2c3c(sc2n1)CN(C)CC3	8%	27µM*	-1%	11%
O=C(NNC(=S)NC(=O)c1ccc(Br)cc1)c1cccc([N+](=O)[O-])c1	40µM*	27µM*	-1%	?
CCN(CC(=O)Nc1ccc(OC)cc1)C(=O)c1ccc2c(c1)NC(=O)CS2	8.9µM*	-13%	-11%	-15%
CCC(C)NC(=O)Cn1c(=O)n(C)c(=O)c2sc(N3CCCC3)nc21 (stereo unspecified)	-19%	/	/	/
O=C(CCSc1nnc(NC2CC2)s1)Nc1ccccc1F	31%	/	/	/
SMILES	12-LOX inh	PLK1 PBD block	KAT2A inh	VDR inh
N#CC1(C(=O)NCC2(c3ccccc3)CCCCC2)CCCCC1	1%	/	/	/
Cc1ccccc1OCCSc1nc2ccccc2n1CC(O)CO (stereo unspecified)	10%	/	/	/
S=c1[nH]nc(-c2cc(-c3ccccc3)n[nH]2)n1/N=C/C=C/c1ccco1	40µM*	?	-29%	11%
Cc1cccc(CNc2cc(-c3cccc(NS(C)(=O)=O)c3)ncn2)c1	35µM*	/	-7%	1%
CC(NC(=O)c1cc(-c2ccncc2)cn1C)c1ccc(F)cc1 (stereo unspecified)	30%	/	/	/
COc1ccc(NC(=S)Nc2cc(C)[nH]n2)cc1Cl	?	17µM*	0%	-8%
COc1ccc2nc(COC(=O)c3cccs3)c(C(C)=O)[n+]([O-])c2c1	32µM*	-3%	-16%	-2%
Cc1ccc(C(=O)Nc2nc(-c3ccccn3)cs2)cc1S(=O)(=O)N1CCOCC1	9%	7.5µM*	-9%	79µM*
